High-throughput results (PubChem BioAssay)
Only some compounds are listed: those with a hit (about 0.17% of all), similar ones and a draw of the others.
B2AR arrestin ag: ADRB2 beta-arrestin recruitment; P07550; HTLA Tango cells, beta-arrestin recruitment, luciferase luminescence, 18 h; Potency, µM (titrated, usually from 46.1 µM), hits mostly activators; 44,000 tested, under 10 active; AID 1347077;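 note: potency is the fitted concentration of half-maximal effect; 0% = DMSO and full agonism = EC100 isoproterenol or metaproterenol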
Target sequence (P07550 whole entry, looked up): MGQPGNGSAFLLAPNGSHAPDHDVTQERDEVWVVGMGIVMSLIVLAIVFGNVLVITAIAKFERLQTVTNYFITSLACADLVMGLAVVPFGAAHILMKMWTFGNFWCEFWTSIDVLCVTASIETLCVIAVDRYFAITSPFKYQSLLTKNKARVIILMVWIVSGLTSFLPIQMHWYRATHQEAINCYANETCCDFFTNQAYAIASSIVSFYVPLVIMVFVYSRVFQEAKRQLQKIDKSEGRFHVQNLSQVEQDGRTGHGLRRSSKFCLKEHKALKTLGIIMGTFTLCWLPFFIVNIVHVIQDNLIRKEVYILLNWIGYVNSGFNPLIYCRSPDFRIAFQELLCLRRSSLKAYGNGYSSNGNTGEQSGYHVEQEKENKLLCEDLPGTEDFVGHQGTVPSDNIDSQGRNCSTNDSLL
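Luminescence read-out: arrestin recruitment to recombinant beta2-AR releases tTA, inducing luciferase. Cells exposed 18 hr at 37 degrees C to up to 46 microM compound; %Activity from corrected signal, concentration-response curves classified by r2, magnitude and efficacy.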
GALC G270D up: galactocerebrosidase G270D activity enhancement, cell-based. P54803. 145M-Twi-hGALC-G270D cells (Twitcher mouse brain line with human GALC G270D), HMU-beta-Gal fluorescence, 48 h. Potency, µM (doses to about 57.5 µM), actives largely listed as activators. 0.1% of 45,000 active. AID 1159614; note: potency is the fitted concentration of half-maximal effect; 0% is about no effect; nearly all actives have a fitted effect of over 65% in size
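Fluorogenic HMU-b-Gal hydrolysis (0.1 mM final, pH 5.2 citrate-phosphate with 1 mg/mL sodium taurocholate; carbonate stop buffer) measures mutant GALC activity after compound treatment of live 145M-Twi Twitcher brain cells stably carrying human GALC-G270D, with wild-type GALC line alongside; activation sought.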
GALK inh: GALK (human) enzyme inhibition; P51570; 44,000 tested, under 10 active; AID 1347072; Potency, µM (doses to about 57.5 µM), inactives show top-dose activity, negative = inhibition, usual class: inhibitors; recombinant GALK, Kinase-Glo ATP luminescence, 1 h;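 note: plate controls were full GALK reaction for no effect and reaction lacking GALK for full effect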
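5 nM GALK; 35 uM ATP; 100 uM D-galactose; 20 mM HEPES pH 8.0, 5 mM MgCl2, 60 mM NaCl, 1 mM DTT, 0.01% BSA; 1 h RT; Kinase-Glo Plus luminescence.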
PTAP-TSG101 blk: TSG101-PTAP interaction inhibition, HIV-1 budding. Q99816. Fluorescence polarization, FITC-PTAP peptide/Tsg101, 20 min. Potency, µM (series often up to 115 µM), most hits filed as inhibitors. 44,000 tested, under 10 active. AID 1347069; note: potency is the fitted concentration of half-maximal effect; 0% is about no effect
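Read-out is FITC fluorescence polarization. Compounds were added to Tsg101 binding domain (10 uM final), then FITC-PTAP peptide (50 nM final), 20 min at r.t. Total S+P intensity flags fluorescent compounds.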
* marks the source's active call; other numbers are inactive results; i = inactive; ? = inconclusive; · = no result shown. Calls come from the whole dose curve; as a rule, active = well fitted curve in the direction sought with a large enough effect; inconclusive = small, poorly fitted or top-dose-only effect, or another doubt; inactive = no such curve, though single readings can be large; an effect the other way counts as inactive or inconclusive.

SMILES	B2AR arrestin ag	GALC G270D up	GALK inh	PTAP-TSG101 blk
Cc1ccc(CCn2c3c(c4cc(Cl)ccc42)CN(C)CC3)cn1	·	i	·	·
Cc1ccc(-n2[nH]c(C)c(N=Nc3cccc(-c4cccc(C(=O)O)c4)c3O)c2=O)cc1C	·	i	·	·
CN1CCc2c(sc(NC(=O)CSc3ccc(F)cc3)c2-c2nc3ccccc3s2)C1	i	i	0%	?
COc1ccc(-c2c(C)c3ccc(O)c(CN4CCCC(C)C4)c3oc2=O)cc1OC (stereo not drawn)	i	20µM*	1%	i
CC1(C)S[C@@H]2[C@H](NC(=O)C(c3ccccc3)S(=O)(=O)O)C(=O)N2[C@H]1C(=O)O (stereo partly drawn)	·	i	·	·
COc1cc(C2NC(=O)c3c(sc4c3CCN(C)C4)N2)cc(OC)c1OC (stereo not drawn)	i	i	2%	i
CCN1CCc2c(sc(NC(=O)CSc3ccccc3)c2-c2nc3ccccc3s2)C1	i	i	-7%	40µM*
N#Cc1nc(/C=C/c2ccc(F)cc2)oc1N1CCCCCC1	i	i	-12%	i
Nc1ccc2c(c1)CN1C(=O)c3ccccc3C1=N2	·	i	·	·
CC(=O)c1ccc(O)c(C(N)=O)c1	·	i	·	·
Cc1cnc(NS(=O)(=O)c2ccc(N)cc2)nc1	·	i	·	·
Cc1cccc(N(C)C(=S)Oc2ccc3c(c2)C2CCC3C2)c1 (stereo not drawn)	·	i	·	·
NC(=O)NS(=O)(=O)c1ccc(Cl)cc1	·	i	·	·
CC(C)CCCC(C)NCCC(C)C (stereo not drawn)	·	i	·	·
CCCCCCCC(=O)[O-].CCCCCCCC(=O)[O-].[Zn+2]	·	i	·	·
Cc1c(N)cccc1C(F)(F)F	·	i	·	·
CC(C)C(=O)OCc1cccc(OC(=O)[C@@H]2N3C(=O)[C@@H](NC(=O)Cc4ccccc4)[C@H]3SC2(C)C)c1	·	i	·	·
Nc1ncnc2c1ncn2Cc1c(F)cccc1Cl	·	i	·	·
Cc1oc(=O)oc1COC(=O)[C@@H]1N2C(=O)[C@@H](NC(=O)[C@H](N)c3ccccc3)[C@H]2SC1(C)C	·	i	·	·
COc1cc(C2NC(=O)c3c(sc4c3CCN(C)C4)N2)cc(Br)c1OC(=O)c1ccc(C)cc1 (stereo not drawn)	i	22µM*	0%	i
Cc1cc(N2CCN(C)CC2)nc2ccc(NC(=O)Nc3ccc(F)cc3)cc12	i	i	2%	i
COCCOCC(OC)OC	·	i	·	·
O=C(O)c1c(O)c(-c2ccccc2)nc2ccccc12	·	i	·	·
CCCCN(C)CC(O)Cn1cc(/C=C/C(=O)c2ccc(OC)c(OC)c2)c2ccccc21 (stereo not drawn)	i	32µM*	3%	i
CC(C)(C)NCC(O)COc1ccccc1OCC1CCCO1 (stereo not drawn)	·	i	·	·
SMILES	B2AR arrestin ag	GALC G270D up	GALK inh	PTAP-TSG101 blk
Nc1ccc(C(=O)OCC(O)CO)cc1 (stereo not drawn)	·	i	·	·
Cc1cc(C)cc(NC(=O)Nc2ccc3nc(N4CCN(C)CC4)cc(C)c3c2)c1	i	18µM*	0%	i
COC(=O)c1ccccc1NC(=O)CSc1n[nH]c(C)n1	i	i	0%	i
CCOC(=O)N1CCC(n2c(=O)[nH]c3cc(Cl)ccc32)CC1	·	i	·	·
CS(=O)(=O)c1ccc(-c2cn3ccccc3n2)cc1	·	i	·	·
CCCCCCCC/C=C/C(=O)O	·	i	·	·
COc1ccc(-c2cc3ccc(O)c(CN4CCCC(C)C4)c3oc2=O)cc1OC (stereo not drawn)	i	22µM*	0%	i
Cc1ncc([N+](=O)[O-])n1C	·	i	·	·
COc1cc2c(cc1OC)C(=O)CC2	·	i	·	·
COC(=O)c1ccccc1NC(=O)CSc1nc(-c2ccccc2)cc(C(F)(F)F)n1	i	10µM*	2%	i
CC1CCCCN1CCCOC(=O)c1ccc(OC2CCCCC2)cc1 (stereo not drawn)	·	i	·	·
CC(C)(Oc1ccc(Cl)cc1)C(=O)OCCCOC(=O)C(C)(C)Oc1ccc(Cl)cc1	·	i	·	·
CCCN(CCC)CC(O)Cn1cc(/C=C/C(=O)c2ccc(OC)cc2)c2ccccc21 (stereo not drawn)	i	28µM*	1%	i
COC(=O)[C@H]1[C@H]2C[C@@H]3c4[nH]c5cc(OC)ccc5c4CCN3C[C@H]2C[C@@H](OC(=O)/C=C/c2ccc(O)c(OC)c2)[C@@H]1OC	·	i	·	·
CC(C)Cc1ccc(C(C)C(=O)OCc2ccccn2)cc1 (stereo not drawn)	·	i	·	·
COc1ccc(CNS(=O)(=O)c2cc3c(cc2Cl)N(C(C)=O)CCO3)cc1	i	i	0%	35µM*
CCCCN(C)CC(O)Cn1cc(/C=C/C(=O)c2ccc(C)cc2)c2ccccc21 (stereo not drawn)	i	i	-1%	i
COc1ccc(C(=O)/C=C/c2cn(CC(O)CN(CC(C)C)CC(C)C)c3ccccc23)cc1 (stereo not drawn)	i	22µM*	1%	i
Cc1ccc(NC(=O)CCCn2c3ccccc3c(=O)c3cc(C)ccc32)c(Br)c1	i	i	-2%	i
CCCN(CCC)CCNC(=O)Cn1cc2c(n1)-c1c(oc(C(=O)N3CCCC3)c1C)CC2	22µM*	i	1%	i
CC(=O)O[C@@H]1CC2C3CCc4cc(OC(=O)c5ccccc5)ccc4C3CCC2(C)[C@H]1OC(C)=O (stereo partly drawn)	·	i	·	·
CC1CCN(c2oc(/C=C/c3ccc(F)cc3)nc2C#N)CC1	i	25µM*	1%	i
COc1cc(OC)nc(O[C@H](C(=O)O)C(OC)(c2ccccc2)c2ccccc2)n1	·	i	·	·
O=c1[nH]sc2cc(Cl)ccc12	·	i	·	·
Cc1ccc2c(c1)c(=O)c1ccccc1n2CCCC(=O)Nc1c(F)cccc1F	i	1.1µM*	-4%	i
Cc1ccc2ccc(Cl)cc2n1	·	i	·	·
